Assay results taken from PubChem BioAssay AID1159580 (chemical genetic matrix, 2015).
Several values for one entry are separate records, joined by “and”; a condition that tells them apart may be missing. Identical values can stand only once. Out of some 5,500 compounds screened, about 2,000 (36%) were called active. Inconclusive results (about 18%) are left out. Rule as the data show it: active = normalized growth mostly below about 0.91 (no sharp cut-off); inconclusive = no clear call, values can overlap the other calls; inactive = mostly above about 0.92. The list shows a part of the results.

Assay: chemical genetic growth profiling, strain panel (AID 1159580);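 also: tested at 20 µM; growth read once vehicle control cultures reached saturation at 30 °C; 1 = growth at the plate median or of vehicle wells; lower values mean less growth of the strain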
Details: growth OD

Measured: normalized growth

CN1C(C(=O)Nc2ccccn2)=C(O)c2ccccc2S1(=O)=O
inactive: S. cerevisiae deletion strains, locus YKL009W, strain mrt4, active compounds read low 0.963 | S. cerevisiae deletion strains, locus YKL085W, strain MDH1 (second series), active compounds read low 0.935 | S. cerevisiae deletion strains, locus YKL085W, strain MDH1, active compounds read low 0.935 | S. cerevisiae deletion strains, locus YKL160W, strain elf1, active compounds read low 0.933 | S. cerevisiae deletion strains, locus YKL190W, strain CNB1, active compounds read low 1.01 | S. cerevisiae deletion strains, locus YKR001C, strain vps1, active compounds read low 0.969 | S. cerevisiae deletion strains, locus YKR026C, strain gcn3, active compounds read low 0.958 | S. cerevisiae deletion strains, locus YKR091W, strain srl3, active compounds read low 0.968 | S. cerevisiae deletion strains, locus YLL001W, strain dnm1, active compounds read low 0.963 | S. cerevisiae deletion strains, locus YLL041C, strain sdh2, active compounds read low 0.953 | S. cerevisiae deletion strains, locus YLR027C, strain aat2, active compounds read low 0.932 | S. cerevisiae deletion strains, locus YLR039C, strain RIC1, active compounds read low 0.984 | S. cerevisiae deletion strains, locus YLR058C, strain SHM2, active compounds read low 0.982 | S. cerevisiae deletion strains, locus YLR102C, strain apc9, active compounds read low 0.946 | S. cerevisiae deletion strains, locus YLR113W, strain HOG1, active compounds read low 0.934 | S. cerevisiae deletion strains, locus YLR221C, strain rsa3, active compounds read low 0.925 | S. cerevisiae deletion strains, locus YLR258W, strain gsy2, active compounds read low 0.95 | S. cerevisiae deletion strains, locus YLR262C, strain YPT6 (second series), active compounds read low 0.919 | S. cerevisiae deletion strains, locus YLR262C, strain YPT6, active compounds read low 0.998 | S. cerevisiae deletion strains, locus YLR268W, strain sec22, active compounds read low 0.921 | S. cerevisiae deletion strains, locus YLR320W, strain mms22, active compounds read low 0.881 | S. cerevisiae deletion strains, locus YLR330W, strain CHS5, active compounds read low 0.967 | S. cerevisiae deletion strains, locus YLR342W, strain FKS1 (second series), active compounds read low 0.94 | S. cerevisiae deletion strains, locus YLR342W, strain FKS1, active compounds read low 0.931 | S. cerevisiae deletion strains, locus YLR357W, strain rsc2, active compounds read low 1 | S. cerevisiae deletion strains, locus YLR370C, strain arc18, active compounds read low 0.985 | S. cerevisiae deletion strains, locus YLR371W, strain rom2, active compounds read low 0.95 | S. cerevisiae deletion strains, locus YLR384C, strain iki3, active compounds read low 0.961 | S. cerevisiae deletion strains, locus YLR418C, strain cdc73, active compounds read low 0.905 | S. cerevisiae deletion strains, locus YML016C, strain PPZ1, active compounds read low 0.965 | S. cerevisiae deletion strains, locus YML032C, strain rad52, active compounds read low 0.954 | S. cerevisiae deletion strains, locus YML120C, strain ndi1, active compounds read low 0.95 | S. cerevisiae deletion strains, locus YML124C, strain tub3, active compounds read low 0.95 | S. cerevisiae deletion strains, locus YMR058W, strain fet3, active compounds read low 0.961 | S. cerevisiae deletion strains, locus YMR078C, strain ctf18, active compounds read low 0.926 | S. cerevisiae deletion strains, locus YMR125W, strain sto1, active compounds read low 0.985 | S. cerevisiae deletion strains, locus YMR129W, active compounds read low 0.935 | S. cerevisiae deletion strains, locus YMR223W, strain ubp8, active compounds read low 0.97 | S. cerevisiae deletion strains, locus YMR231W, strain pep5, active compounds read low 0.97 | S. cerevisiae deletion strains, locus YMR263W, strain SAP30, active compounds read low 0.996 | S. cerevisiae deletion strains, locus YMR307W, strain GAS1, active compounds read low 0.836 and 1 | S. cerevisiae deletion strains, locus YNL067W, strain RPL9B, active compounds read low 1 | S. cerevisiae deletion strains, locus YNL128W, strain TEP1, active compounds read low 1.02 | S. cerevisiae deletion strains, locus YNL153C, strain GIM3, active compounds read low 0.984 | S. cerevisiae deletion strains, locus YNL175C, strain NOP13, active compounds read low 0.971 | S. cerevisiae deletion strains, locus YNL183C, strain NPR1, active compounds read low 0.919 | S. cerevisiae deletion strains, locus YNL197C, strain WHI3, active compounds read low 0.97 | S. cerevisiae deletion strains, locus YNL209W, strain ssb2, active compounds read low 0.982 | S. cerevisiae deletion strains, locus YNL224C, strain SQS1, active compounds read low 0.968 | S. cerevisiae deletion strains, locus YNL233W, strain BNI4, active compounds read low 0.993 | S. cerevisiae deletion strains, locus YNL250W, strain rad50, active compounds read low 0.923 | S. cerevisiae deletion strains, locus YNL298W, strain CLA4, active compounds read low 0.935 | S. cerevisiae deletion strains, locus YNL322C, strain KRE1 (second series), active compounds read low 0.943 | S. cerevisiae deletion strains, locus YNL322C, strain KRE1, active compounds read low 0.973 and 1 | S. cerevisiae deletion strains, locus YNR049C, strain mso1, active compounds read low 0.964 | S. cerevisiae deletion strains, locus YNR052C, strain pop2, active compounds read low 0.965 | S. cerevisiae deletion strains, locus YOL006C, strain TOP1, active compounds read low 0.999 | S. cerevisiae deletion strains, locus YOL012C, strain htz1 0.613 | S. cerevisiae deletion strains, locus YOL147C, strain pex11, active compounds read low 0.944 | S. cerevisiae deletion strains, locus YOR001W, strain rrp6, active compounds read low 0.92 | S. cerevisiae deletion strains, locus YOR061W, strain CKA2, active compounds read low 0.976 | S. cerevisiae deletion strains, locus YOR069W, strain VPS5, active compounds read low 0.966 | S. cerevisiae deletion strains, locus YOR070C, strain gyp1, active compounds read low 0.973 | S. cerevisiae deletion strains, locus YOR080W, strain dia2, active compounds read low 0.978 | S. cerevisiae deletion strains, locus YOR083W, strain WHI5 (second series), active compounds read low 0.99 | S. cerevisiae deletion strains, locus YOR083W, strain WHI5, active compounds read low 0.946 | S. cerevisiae deletion strains, locus YOR106W, strain vam3, active compounds read low 0.965 | S. cerevisiae deletion strains, locus YOR136W, strain idh2, active compounds read low 0.988 | S. cerevisiae deletion strains, locus YOR144C, strain elg1, active compounds read low 0.953 | S. cerevisiae deletion strains, locus YOR184W, strain ser1, active compounds read low 0.961 | S. cerevisiae deletion strains, locus YOR231W, strain MKK1, active compounds read low 0.945 | S. cerevisiae deletion strains, locus YOR265W, strain rbl2, active compounds read low 0.967 | S. cerevisiae deletion strains, locus YOR270C, strain vph1, active compounds read low 0.954 | S. cerevisiae deletion strains, locus YOR290C, strain snf2, active compounds read low 0.971 | S. cerevisiae deletion strains, locus YOR316C, strain cot1, active compounds read low 0.95 | S. cerevisiae deletion strains, locus YPL051W, strain arl3, active compounds read low 0.961 | S. cerevisiae deletion strains, locus YPL055C, strain LGE1, active compounds read low 0.987 | S. cerevisiae deletion strains, locus YPL078C, strain atp4, active compounds read low 0.95 | S. cerevisiae deletion strains, locus YPL106C, strain sse1, active compounds read low 0.989 | S. cerevisiae deletion strains, locus YPL240C, strain hsp82, active compounds read low 0.953 | S. cerevisiae deletion strains, locus YPL241C, strain CIN2, active compounds read low 0.967 | S. cerevisiae deletion strains, locus YPL256C, strain CLN2, active compounds read low 0.907 | S. cerevisiae deletion strains, locus YPR119W, strain clb2, active compounds read low 0.931 | S. cerevisiae deletion strains, locus YPR141C, strain kar3, active compounds read low 0.923 | S. cerevisiae deletion strains, locus YPR167C, strain met16, active compounds read low 0.962 | S. cerevisiae deletion strains, strain wtn01, active compounds read low 0.961 | S. cerevisiae strains, strain wild type, active compounds read low 0.984
active: S. cerevisiae deletion strains, locus YKL068W, active compounds read low 0.925 | S. cerevisiae deletion strains, locus YLL026W, active compounds read low 0.93 | S. cerevisiae deletion strains, locus YMR205C, strain PFK2, active compounds read low 0.781 | S. cerevisiae deletion strains, locus YNL071W, strain lat1, active compounds read low 0.786 | S. cerevisiae deletion strains, locus YNL248C, strain rpa49, active compounds read low 1.26 [resistant] | S. cerevisiae deletion strains, locus YNL271C, strain bni1, active compounds read low 0.911 | S. cerevisiae deletion strains, locus YNL307C, strain MCK1, active compounds read low 0.82 | S. cerevisiae deletion strains, locus YPR163C, strain tif3, active compounds read low 0.885
